Records with an inconclusive call do not appear. The source made the active and inactive calls. Unless noted, the call rests on the fitted dose curve.
Tests used:
[1] = Nuclear factor erythroid 2-related factor 2/antioxidant responsive element (Nrf2/ARE) small molecule agonists: qHTS cell viability counter screen in human keratinocytes (AID 1919968; active means well fitted curve in the direction sought with a large enough effect in the repeat runs; an effect the other way counts as inactive or inconclusive; further: nearly all actives have a fitted effect of over 55% in size)
In short: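 KeratinoSens HaCaT cells, 1,500/well, preincubated 5 h, then exposed to compounds in DMSO for 23 h at 37 C/5% CO2. Viability read as CellTiter-Fluor fluorescence after 1 h, in the same wells as the ARE-luciferase read.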

[2] = Nuclear factor erythroid 2-related factor 2/antioxidant responsive element (Nrf2/ARE) small molecule agonists: luciferase reporter gene qHTS assay in human keratinocytes (AID 1919969); further: nearly all actives have a fitted effect of over 35% in size; further: potency means the concentration at half of the fitted maximal effect
[3] = biological target: Gonadotropin-releasing hormone receptor (Homo sapiens) (UniProt P30968); test: Human gonadotropin-releasing hormone receptor (GnRHR) small molecule agonists, calcium flux assay in GnRHR-HEK293 cells (AID 1920063); further: nearly all actives have a fitted effect of over 35% in size
Sequence of Gonadotropin-releasing hormone receptor (Homo sapiens) (P30968 whole entry, looked up): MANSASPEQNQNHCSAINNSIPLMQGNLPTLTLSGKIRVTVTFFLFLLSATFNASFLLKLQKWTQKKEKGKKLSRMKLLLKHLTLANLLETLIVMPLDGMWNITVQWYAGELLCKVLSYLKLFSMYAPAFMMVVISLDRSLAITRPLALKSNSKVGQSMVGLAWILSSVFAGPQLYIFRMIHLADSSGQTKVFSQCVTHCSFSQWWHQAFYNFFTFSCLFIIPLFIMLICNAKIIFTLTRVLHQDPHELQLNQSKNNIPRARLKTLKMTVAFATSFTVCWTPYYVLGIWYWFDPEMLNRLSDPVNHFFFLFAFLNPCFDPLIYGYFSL
In short: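 HEK293 cells stably expressing human GnRHR were dye-loaded for 1 h at 37 C. Compound was added in agonist mode and fluorescence (Ex/Em 480/540) recorded kinetically for 3 min. Fifteen concentrations, triplicates.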

[4] = biological target: KiSS-1 receptor (Homo sapiens) (UniProt Q969F8); test: Human kisspeptin (KISS1R) small molecule agonists, calcium flux assay in KISS1R-HEK293 cells (AID 1920064; active means well fitted curve in the direction sought with a large enough effect in the repeat runs; an effect the other way counts as inactive or inconclusive)
Sequence of KiSS-1 receptor (Homo sapiens) (Q969F8 whole entry, looked up): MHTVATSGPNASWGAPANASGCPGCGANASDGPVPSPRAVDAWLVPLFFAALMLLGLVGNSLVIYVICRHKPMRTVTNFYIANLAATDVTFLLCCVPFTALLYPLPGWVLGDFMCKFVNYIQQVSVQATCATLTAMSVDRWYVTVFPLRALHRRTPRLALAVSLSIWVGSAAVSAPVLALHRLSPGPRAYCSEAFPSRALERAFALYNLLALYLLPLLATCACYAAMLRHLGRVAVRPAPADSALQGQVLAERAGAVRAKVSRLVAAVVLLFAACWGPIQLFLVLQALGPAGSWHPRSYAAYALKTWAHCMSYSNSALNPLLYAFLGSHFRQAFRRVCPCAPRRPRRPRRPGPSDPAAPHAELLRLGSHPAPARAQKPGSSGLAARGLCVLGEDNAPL
In short: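 HEK293 cells stably expressing human KISS1R were loaded with calcium dye for 1 h at 37 C, then given compound; fluorescence (Ex/Em 480/540) was read kinetically for 3 min. Fifteen concentrations, triplicate.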

[5] = G protein-coupled receptor (GPCR) small molecule agonists, calcium flux assay: HEK293 wild type cell line counter screen (AID 1920065)
In short: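 Wild-type HEK293 cells plated 18 h, loaded with calcium dye 1 h at 37 C, then compounds added in agonist mode (ATP as positive control). Kinetic fluorescence Ex/Em 480/540 recorded 3 min at 1 sec intervals; 15 concentrations, triplicate.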

[6] = p53 small molecule agonists, cell-based qHTS assay with human liver microsomes (AID 1963577)
In short: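 Compounds act here after metabolic activation: human liver microsomes and NADPH, both at 0.5 mg/mL final, were co-added to p53RE-bla cells. Incubation ran 16 h at 37 C, followed by LiveBLAzer detection.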

[7] = p53 small molecule agonists, cell-based qHTS assay with rat liver microsomes (AID 1963578)
In short: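 Read-out is beta-lactamase reporter fluorescence (LiveBLAzer, 2 h, room temperature, dark) in p53RE-bla cells treated 16 h at 37 C with compound, rat liver microsomes and NADPH, both 0.5 mg/mL final.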

[8] = p53 small molecule agonists, cell-based qHTS assay with human liver microsomes: qHTS cell viability counter screen (AID 1963579); further: nearly all actives have a fitted effect of over 45% in size
In short: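 Cells carrying the p53 response-element beta-lactamase reporter are treated for 16 h at 37 C with test compounds in the presence of human liver microsomes and NADPH (both 0.5 mg/mL final); ATP-based CellTiter-Glo luminescence then reports viability.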

[9] = p53 small molecule agonists, cell-based qHTS assay with rat liver microsomes: qHTS cell viability counter screen (AID 1963580); further: nearly all actives have a fitted effect of over 45% in size
In short: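 In HCT-116 cells carrying a p53 response element-bla reporter, compounds were metabolically activated in situ by rat liver microsomes with NADPH over 16 h. Cell ATP content then served as the cytotoxicity measure.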

[10] = p53 small molecule agonists, cell-based qHTS assay: qHTS cell viability counter screen (AID 1963581); further: nearly all actives have a fitted effect of over 45% in size
In short: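 p53RE-bla HCT-116 cells, compounds added 5 h after plating and incubated 16 h at 37 C. Cytotoxicity measured in the same wells as intracellular ATP by CellTiter-Glo luminescence after 30 min at room temperature.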

[11] = p53 small molecule agonists, cell-based qHTS assay (AID 1963582; active means well fitted activation curve with a large enough effect in the signal ratio in the repeat runs, not every such curve was filed as active; the % refers to the signal ratio)
In short: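 p53RE-bla reporter cells, compounds added in DMSO after 5 h plating, incubated 16 h at 37 C. Beta-lactamase read via 2 h room-temperature LiveBLAzer B/G FRET substrate, fluorescence intensity.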

[12] = biological target: 5-hydroxytryptamine receptor 2A (Homo sapiens) (UniProt P28223); test: 5-hydroxytryptamine receptor 2A (HTR2A) small molecule antagonists, cell-based qHTS assay (AID 1963586); further: nearly all actives have a fitted effect of over 45% in size
Sequence of 5-hydroxytryptamine receptor 2A (Homo sapiens) (P28223 whole entry, looked up): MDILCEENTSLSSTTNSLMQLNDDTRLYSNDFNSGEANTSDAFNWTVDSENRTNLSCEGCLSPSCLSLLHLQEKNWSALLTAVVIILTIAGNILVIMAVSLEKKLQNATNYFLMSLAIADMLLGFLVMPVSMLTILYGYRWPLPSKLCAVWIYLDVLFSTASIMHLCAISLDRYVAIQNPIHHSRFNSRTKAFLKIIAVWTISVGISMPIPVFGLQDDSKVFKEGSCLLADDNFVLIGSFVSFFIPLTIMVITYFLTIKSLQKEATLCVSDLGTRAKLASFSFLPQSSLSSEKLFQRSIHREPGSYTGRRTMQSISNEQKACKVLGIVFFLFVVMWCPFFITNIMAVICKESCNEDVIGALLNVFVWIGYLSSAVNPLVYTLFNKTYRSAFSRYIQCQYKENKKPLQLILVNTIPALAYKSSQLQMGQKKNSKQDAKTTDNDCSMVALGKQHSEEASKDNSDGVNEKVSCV
In short: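 Antagonist-mode intracellular calcium assay: DOI (4 nM) added after 5 min compound pre-incubation at room temperature to dye-loaded HTR2A-CHO cells. Fluorescence followed for 3 min, sampled every second.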

[13] = biological target: 5-hydroxytryptamine receptor 2A (Homo sapiens) (UniProt P28223); test: 5-hydroxytryptamine receptor 2A (HTR2A) small molecule agonists, cell-based qHTS assay (AID 1963587); further: nearly all actives have a fitted effect of over 30% in size
In short: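 HTR2A-CHO cells, plated 18 h at 37 C/5% CO2, dye-loaded 1 h at 37 C; compounds in DMSO added by pin tool (agonist mode). Intracellular calcium flux read as kinetic fluorescence on FDSS over 2 min at 1 s intervals.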

[14] = biological target: Muscarinic acetylcholine receptor M1 (Homo sapiens) (UniProt P11229); test: Cholinergic receptor muscarinic 1 (CHRM1) small molecule antagonists, cell-based qHTS assay (AID 1963588); further: nearly all actives have a fitted effect of over 40% in size
Sequence of Muscarinic acetylcholine receptor M1 (Homo sapiens) (P11229 whole entry, looked up): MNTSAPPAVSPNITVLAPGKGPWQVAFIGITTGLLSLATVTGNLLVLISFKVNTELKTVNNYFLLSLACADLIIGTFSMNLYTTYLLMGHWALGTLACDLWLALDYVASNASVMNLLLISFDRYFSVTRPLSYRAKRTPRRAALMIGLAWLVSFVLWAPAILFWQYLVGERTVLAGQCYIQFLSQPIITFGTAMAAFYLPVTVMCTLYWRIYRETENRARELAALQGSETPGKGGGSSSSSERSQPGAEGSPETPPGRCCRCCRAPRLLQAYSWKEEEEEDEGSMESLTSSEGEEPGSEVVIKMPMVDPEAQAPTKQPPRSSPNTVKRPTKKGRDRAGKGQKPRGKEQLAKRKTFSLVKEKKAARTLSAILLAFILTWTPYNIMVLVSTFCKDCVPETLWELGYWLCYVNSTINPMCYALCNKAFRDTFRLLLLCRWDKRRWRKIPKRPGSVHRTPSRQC
In short: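 CHRM1-CHO calcium-flux assay, antagonist mode. Cells were seeded 18 h, dye-loaded 1 h at 37 C and given compound for 5 min at RT, then acetylcholine was added at 50nM. FDSS fluorescence was read 3 min; 15 concentrations, three runs.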

[15] = biological target: Muscarinic acetylcholine receptor M1 (Homo sapiens) (UniProt P11229); test: Cholinergic receptor muscarinic 1 (CHRM1) small molecule agonists, cell-based qHTS assay (AID 1963589); further: nearly all actives have a fitted effect of over 35% in size
In short: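 CHO cells stably expressing human CHRM1 were loaded with calcium dye for 1 h at 37 C, then compound was added in agonist mode. Intracellular calcium fluorescence was followed kinetically at 1 s intervals. Fifteen concentrations were tested in three independent runs.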

[16] = cAMP Responsive Elements (CRE) small molecule agonists, cell-based qHTS assay (AID 1963590)
In short: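 CRE-bla HEK 293T cells, 2,000/well in DMEM with 10% dialyzed FBS and 25 mM HEPES, pre-incubated 18 h at 37 C, then exposed to compound 3 h at 37 C. Beta-lactamase reporter read with LiveBLAzer B/G FRET substrate after 2 h at room temperature.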

[17] = cAMP Responsive Elements (CRE) small molecule antagonists, cell-based qHTS assay (AID 1963591; active means well fitted inhibition curve with a large enough effect in the signal ratio in the repeat runs, not every such curve was filed as active; the % refers to the signal ratio)
In short: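 CRE-bla HEK293T cells plated 18 h, then given compound plus NKH477 at 0.25 uM final for 3 h at 37C. Beta-lactamase reporter read with LiveBLAzer B/G FRET substrate after 2 h at room temperature.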

[18] = biological target: Beta-2 adrenergic receptor (Homo sapiens) (UniProt P07550); test: Adrenergic beta2 receptor (ADRB2) small molecule antagonists, cell-based qHTS assay (AID 1963592); further: series mostly up to about 92 µM; nearly all actives have a fitted effect of over 50% in size
Sequence of Beta-2 adrenergic receptor (Homo sapiens) (P07550 whole entry, looked up): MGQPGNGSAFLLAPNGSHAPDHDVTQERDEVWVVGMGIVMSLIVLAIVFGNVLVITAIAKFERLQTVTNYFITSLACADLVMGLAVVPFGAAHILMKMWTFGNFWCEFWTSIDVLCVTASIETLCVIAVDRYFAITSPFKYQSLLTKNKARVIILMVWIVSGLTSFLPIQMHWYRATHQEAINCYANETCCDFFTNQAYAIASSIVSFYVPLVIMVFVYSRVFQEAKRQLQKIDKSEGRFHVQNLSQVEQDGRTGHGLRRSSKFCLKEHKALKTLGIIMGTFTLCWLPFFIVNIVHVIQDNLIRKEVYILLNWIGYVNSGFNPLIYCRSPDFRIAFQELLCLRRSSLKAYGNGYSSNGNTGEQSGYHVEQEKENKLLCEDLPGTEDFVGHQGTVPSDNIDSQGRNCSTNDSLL
In short: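 Cells (CHO, stable ADRB2 overexpression) incubated 18-20hr at 37C; compounds added from DMSO; agonist mix (1nM isoproterenol, 100uM IBMX, 25uM Ro-20-1724) added; 0.5hr RT; d2-cAMP and anti-cAMP-cryptate added; 1hr RT; 665/615 nm read.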

[19] = biological target: D(2) dopamine receptor (Homo sapiens) (UniProt P14416); test: Dopamine D2 receptor (DRD2) small molecule agonists, cell-based qHTS assay (AID 1963594); further: nearly all actives have a fitted effect of over 35% in size
Sequence of D(2) dopamine receptor (Homo sapiens) (P14416 whole entry, looked up): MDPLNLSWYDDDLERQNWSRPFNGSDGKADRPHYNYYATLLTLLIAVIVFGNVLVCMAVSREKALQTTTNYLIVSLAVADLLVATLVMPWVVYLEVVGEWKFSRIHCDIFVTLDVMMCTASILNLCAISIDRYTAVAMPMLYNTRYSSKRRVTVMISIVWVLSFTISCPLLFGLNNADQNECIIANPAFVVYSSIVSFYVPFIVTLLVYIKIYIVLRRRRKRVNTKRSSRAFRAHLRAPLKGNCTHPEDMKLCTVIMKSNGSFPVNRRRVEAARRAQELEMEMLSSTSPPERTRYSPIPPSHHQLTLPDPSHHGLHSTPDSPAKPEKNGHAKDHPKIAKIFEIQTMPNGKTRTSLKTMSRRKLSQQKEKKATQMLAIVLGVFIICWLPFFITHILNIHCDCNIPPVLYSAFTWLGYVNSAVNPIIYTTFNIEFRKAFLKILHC
In short: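 HEK293 cells stably expressing DRD2 were cultured 24 h at 37 C, then given Ro20-1724 (0.1 mM final) and compounds for 10 min at room temperature. NKH477 (200nM) was then added for 30 min. cAMP was read by HTRF.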

[20] = biological target: D(2) dopamine receptor (Homo sapiens) (UniProt P14416); test: Dopamine D2 receptor (DRD2) small molecule antagonists, cell-based qHTS assay (AID 1963595; active means well fitted inhibition curve with a large enough effect in the signal ratio in the repeat runs, with a control signal flat; the % refers to the signal ratio)
In short: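 Human DRD2 antagonist qHTS measuring cAMP by HTRF. The cells are exposed to compound for 10 min, then to NKH477 (200 nM) and quinpirole (12 nM) for 30 min at RT, with Ro20-1724 (0.1 mM) present throughout.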

Measured: Potency

CC(N)CCCC(C)(C)O (configuration not stated)
inactive: all assays above

CCC(=O)c1cccc(Cl)c1
not listed: [20]
inactive: all other assays above

Nc1ccnc(=O)[nH]1
inactive: all assays above

O=C(CCBr)N1CCN(C(=O)CCBr)CC1
inactive: all assays above

O=C1OC(=O)c2cccc3cccc1c23
active: [2] 27.6 µM
inactive: all other assays above

CCC(C)(CCCC(C)C)OC(C)=O (configuration not stated)
inactive: all assays above

CC1=C(CC=O)C(C)(C)CCC1
not listed: [20]
inactive: all other assays above

Cc1ccc2sc3cccc(C)c3c2c1
inactive: all assays above

CC(C)CCCC(C)NCCC(C)C (configuration not stated)
inactive: all assays above

Cc1cc(-n2nc3ccc(Cl)cc3n2)c(O)c(C(C)(C)C)c1
not listed: [20]
inactive: all other assays above

CO[C@@H]1[C@@H](OC(N)=O)[C@@H](O)[C@H](Oc2ccc3c(O)c(NC(=O)c4ccc(O)c(CC=C(C)C)c4)c(=O)oc3c2C)OC1(C)C
inactive: all assays above

CCCCCCCCCCCCCCCCC(=O)O
inactive: all assays above

Cc1cc(-c2ccccc2)nnc1NCCN1CCOCC1
inactive: all assays above
